Source: the supplement of paper PMC11417369
The full ranking holds about 25,000 sequences; the median of “ln(normalized median fluorescence intensity)” is about 9.7, and the highest 2% start at about 11. This is one part of a sample in which the highest values are shown more often than they occur.

The sequences below were run on PfAP2-HC AP2 domain (GST-tagged) (assay: gcPBM binding intensity (ln(normalized median fluorescence intensity)); higher = stronger DNA binding).
In short: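 Binding of GST-tagged P. falciparum DNA-binding domains, expressed in E. coli and used at about 25 μg on average, was carried out for 1 h in 1× PBS containing 1% milk, 0.2 mg/ml BSA, 0.5% salmon testes DNA and 0.03% Triton X-100. The target was an Agilent 4 × 180k array of primer-extended double-stranded 36-bp intergenic genomic probes plus negative controls, read with Alexa488 anti-GST antibody at 488 nm. Binding intensity is the highest Masliner-normalised natural-log median intensity across replicate spots of either probe orientation.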

Sequence	gcPBM binding intensity (ln)
TAAAATATAAAACACACACACATATATATATATATT [CACACA_site224]	10.3
TACACGCATAGACACACACACACACGCATATAAATA [CACACA_site6446]	11.3
AAGTTAGTATTCTGCTGTACTTCTATATATAAGTGT [XGTACX_site7678]	9.61
TGTACAAATATGTTGAAAATAAAATTTCAATATATT [XGTACX_negctrl_site13]	9.32
AACTTTGAGACATAGTGTACTTACACAATCTTAATA [XGTACX_site3712]	9.63
AAATATTTATACCACACACACATACCTCTATTTGTA [CACACA_site6957]	10.7
TAAGATATAAAAAATGTGCACATTAAAGTATTAATT	9.86
AATATATAGCTAAAAACACACAAATATATACACATA [CACACA_site9203]	9.97
TAAATACAGACATACACACATACACCCACATATATA [CACACA_site547]	10.3
TACACGCAGAAACACACACACACACCCATATATATA [CACACA_site637]	11.4
TATAAATATATATATACACACACATACACAAAAAAA [CACACA_site9191]	10.5
AATATAAAAATGTTTACACACACACCCAAATATATT [CACACA_site2511]	10.2
TATATATAATACAGTATGCACTATTTTTATTAAAAA	9.41
AAAATTTAATATAATGCACACATAAAAAAAAATTCA [CACACA_site8640]	9.77
ATATGTTACAGACACACACACACATAAAAAAACAAA [CACACA_site3248]	11.1
TATATATTAAAAATAGTGCAAAATAATATATATATA [GTGCAC_site9716]	9.82
CATATACAGAAACACACACACACATAAATAAATATA [CACACA_site1343]	11
TACGTAAAAATAATACGTACATATATTTATAGAAAA [XGTACX_site4959]	9.71
AAAAAAAACGCACATACACACACACCCATATATATA [CACACA_site9118]	10.4
TATATATAAAAACACACACACACACCCTATAATTAT [CACACA_site4063]	11.3
TACACAAAAATAAACACACACACATATATATATATA [CACACA_site1000]	10.2
GAAAATAAAAAATATGAACACACATATATAACAAAA [CACACA_site7975]	10.5
AAAAAAAAGAAAAACACACACATATATATATAGAAT [CACACA_site1006]	11.3
TGAACACACGAGCACACACACACATCTATATTTATA [CACACA_site6607]	11.1

Sequence	gcPBM binding intensity (ln)
ATAAAGAAACATATATGTACTTATATATATATATAT [XGTACX_site5625]	9.69
CACAAAAATAAACACACACACATATATATATATATA [CACACA_site4704]	10.4
TATTTTTATTTTCCTTCACACATTTTTTATATTTTT [CACACA_site5830]	9.83
GAATACACCACGCACACACACTTGAGAAAAAATAAA [CACACA_site7747]	10.3
AAACAATTTAGACATACACACAAAAATAATATTATA [CACACA_site384]	10.3
CAAAGATATATAAACACACAAATATAACATATATAC [CACACA_site7395]	9.99
TAAGAAATAAATAGTACACACATAGACACACGCACA [CACACA_site6821]	10.7
CACACGCACGGACACACACACAAAAAAAAAAAGAAA [CACACA_site6378]	10.3
TTAATTACATGTAATTGTACTTAATTATAAGACATT [XGTACX_site464]	9.52
AGCTCTATATTTTACACATGCGATTTGGATATATAT [TGCATGCA_site105]	9.84
TTTTTTAAAAAAGTTTTCTGTATTTATATATATATA [CACACA_negctrl_site31]	9.48
TAAATATATATATATAGTACAATATAATTATGATAT [XGTACX_site258]	9.75
TAGTATCAATCTTATACATGCATAAAATAATTATAA [TGCATGCA_site1052]	9.53
TTTTAAGAAAAAAAATGTACACATGAAAATAGTGAA [XGTACX_site5898]	9.5
ATACGTATATAATATACATGCATATATAGCACATAC [TGCATGCA_site376]	9.83
TATAGACAAACACATACATGCATACATACATACATA [TGCATGCA_site273]	9.75
AAAAAAAATAAACACACACACATACCCATAAATATA [CACACA_site5980]	10.4
AAGAAAAACTTTACGTGTACCAAACATCCTGCCAAC [XGTACX_site598]	9.91
TTTATTAATGGACACACACACACACCCAAAATAAAA [CACACA_site4294]	10.5
TTATGGTATAAAAAAATACACACTTATATATATTCT [CACACA_site488]	9.72
ACACAAAAATAGTTTTTTATATTGTTAACCTTATAT [XGTACX_negctrl_site123]	9.71
AAAAAAAAAAAATACACACAAACACAAATTAAATAA [CACACA_site3809]	10.3
CATTATAAGAGACACACACACATATATAAATATGTA [CACACA_site6621]	10.9
ATAAAATGCGCAAACACACACAAAAAAAAGATATAT [CACACA_site6875]	10.2

Sequence	gcPBM binding intensity (ln)
TAGTAAAAGATATACACACACCAAAAAATATAATTA [CACACA_site7142]	10.5
TTTTTAAAAATATACACACACAGATATTATAGATAT [CACACA_site6511]	10.1
TATATATATAAATACACACACACACCCCAAAGCGTA [CACACA_site4211]	10.6
GTTTACATTTTAAGAAGTACAAAATTTATGGTTAAA [XGTACX_site450]	9.42
CGTAGCCACACTAACACACACAAATATACACAATCA [CACACA_site7379]	10.7
TATTATTTGAGTAGTTGTACTCATTAATATATAAAA [XGTACX_site3468]	9.35
TATTAGATATAATATATACACACCAACGAACGAAGA [CACACA_site1134]	10.1
AATAATAATGCTTTAACTTTGTTGTTATTTAGAATA [CACACA_negctrl_site1144]	9.44
CAATTTATAAAGAAAACACACATATACCTATATACA [CACACA_site6710]	9.85
AAAAAAAACAGACACACACACAAATACATACACAAA [CACACA_site705]	10.5
TCCTTATTACTTTTTTAAGTCGTAATGAAAGAAAAA [CACACA_negctrl_site1497]	9.15
GTATTACAACGACACACACACCTATATATCATAGTA [CACACA_site7877]	10.5
AAACAACATGGACACGCACACACAAAAAAAGCATGC [CACACA_site73]	10.7
TACACCCATAGACACACACACACGCATAAAAAAAAA [CACACA_site8428]	11.1
AAAAATAAAGGGTGTGCACACAAAAATATATATATA [CACACA_site1727]	11
CACCCACTAATAAACACACACATATATATATATATA [CACACA_site389]	10.4
TTTATTTATTTATTCTTATTTTTTTTTTTTTTTACT [CACACA_negctrl_site257]	9.49
AAAAAAAAAAAAAAAACACACATATATCTATAATAT [CACACA_site6665]	9.84
CTAAAATACGAACACACACACACATATAAATAAATA [CACACA_site7872]	11.2
CATATAAATAAACACACACACACATATATATATATA [CACACA_site5309]	10.5
ACTAATATGTATATATATATATATATATATATATAT [CACACA_negctrl_site141]	9.58
TAAAATAACTCACAAAGTACAAAAATAAGCATATGA [XGTACX_site7046]	9.79
TTTTTTTAAAGAATTATCATAAAATGATTGCATCAT [XGTACX_negctrl_site141]	9.34
TTTTCTTTTTTGAACTGTACGCGTAAATTTAAAAAG [XGTACX_site882]	9.36

Sequence	gcPBM binding intensity (ln)
TCCCAATTTATTATGTGTACTTATTATATACATATA [XGTACX_site4033]	9.72
ATTTCATACAGACACACACACAAACAAACATATATA [CACACA_site979]	11.2
CATACATACGGACACACACACATATATATATATATA [CACACA_site5598]	10.4
TATATTATTTATAGTAGTACATAAAATATAAATATT [XGTACX_site4417]	9.48
TATAGATACAGATACACACACACACCGACATATATA [CACACA_site5832]	10.7
CACACGCACGAACACACACACACACGCACGCACATA [CACACA_site6305]	10.7
TATATACTCAAACACACACACACATACACAGACATA [CACACA_site5025]	10.7
TTAAACTTGAAACACACACACACACCGATATAAAAA [CACACA_site4578]	10.5
GTATAATAGAAACACACACACACACCCAAAAAAAAA [CACACA_site2010]	10.7
AATATTGTATATAATAAACACACAATATTAAAAATA [CACACA_site8262]	10.1
ATAAAAATATTACGCACACACAAACTTATTCATTAT [CACACA_site1969]	10.2
CGCACACGCAGACACACACACACATATAAATAAATA [CACACA_site7101]	10.8
ATATTTACCATTGTATGTACATATATAAAATATATC [XGTACX_site3237]	9.69
AACACAGATAAATTAACACACACACCCATATATATA [CACACA_site9310]	11.2
CGCGCACACGGACACACACACACACGGATATAAATA [CACACA_site7102]	11.3
AAAAACCATTGGCACACACACATAATATATAATATA [CACACA_site4903]	11.4
CTAGCAAATACATACACACACACACCGATACATATA [CACACA_site9164]	10.7
AAAATGAACAAACACACACACATATATATATATATA [CACACA_site2403]	11.2
TTAACAAATAAACACACACACACACCCAAAAAAAAA [CACACA_site8068]	11.1
AAAAAAAAAAAGCACACACACATATGCGTATATATA [CACACA_site954]	10.9
AACATACAGAAACACACACACACACCCACACCCACA [CACACA_site493]	11.5
